Binding signal data for 1 sequence are collected here from paper PMC7862700, “An all-to-all approach to the identification of sequence-specific readers for epigenetic DNA modifications on cytosine”.

Holding throughout (assay): DAPPL (digital affinity profiling via proximity ligation, sequencing); 10 mM Tris-HCl pH 7.5, 50 mM NaCl, 1 mM DTT, 4% glycerol, room temperature, 30 min; GST-TFs on glutathione beads, 16-mer random dsDNA library, 0.1% formaldehyde crosslink after washing; high values mean tight binding
In assay [1] the target is T1, FEV (Homo sapiens, UniProt Q99581 1-238).
T1 sequence: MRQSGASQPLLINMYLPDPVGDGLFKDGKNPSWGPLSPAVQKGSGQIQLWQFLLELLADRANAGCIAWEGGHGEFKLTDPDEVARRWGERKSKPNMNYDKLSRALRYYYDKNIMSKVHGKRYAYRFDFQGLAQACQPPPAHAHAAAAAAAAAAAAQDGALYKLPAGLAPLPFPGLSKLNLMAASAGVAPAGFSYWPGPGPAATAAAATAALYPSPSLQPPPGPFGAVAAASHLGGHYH
The following applies: protein: recombinant; tags: N-terminal GST; dsDNA, one strand shown. The method, boiled down: (§1)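 Binding signal is given per hexamer as its read frequency for a factor divided by its frequency in the tag-only sample. GST-fused human transcription factors were expressed in yeast, captured on glutathione beads, barcoded with DNA and pooled with that sample, then incubated with 200 nmole of a 16-mer random double-stranded DNA library in Tris/NaCl/DTT/glycerol buffer for 30 min at room temperature. The pools were then washed, crosslinked, proximity-ligated, amplified by PCR and sequenced on an Illumina NextSeq500.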

The target in assay [2] is ETV5 (Homo sapiens, UniProt P41161 1-510). The following applies: protein: recombinant; tags: N-terminal GST; dsDNA, one strand shown. The essentials:
as §1

In assay [3] the target is HSF1 (Homo sapiens, UniProt Q00613 1-529). The following applies: protein: recombinant; tags: N-terminal GST; chain copies: 3; dsDNA, one strand shown. The method, boiled down: as §1
Chain of HSF1 (Q00613 whole entry): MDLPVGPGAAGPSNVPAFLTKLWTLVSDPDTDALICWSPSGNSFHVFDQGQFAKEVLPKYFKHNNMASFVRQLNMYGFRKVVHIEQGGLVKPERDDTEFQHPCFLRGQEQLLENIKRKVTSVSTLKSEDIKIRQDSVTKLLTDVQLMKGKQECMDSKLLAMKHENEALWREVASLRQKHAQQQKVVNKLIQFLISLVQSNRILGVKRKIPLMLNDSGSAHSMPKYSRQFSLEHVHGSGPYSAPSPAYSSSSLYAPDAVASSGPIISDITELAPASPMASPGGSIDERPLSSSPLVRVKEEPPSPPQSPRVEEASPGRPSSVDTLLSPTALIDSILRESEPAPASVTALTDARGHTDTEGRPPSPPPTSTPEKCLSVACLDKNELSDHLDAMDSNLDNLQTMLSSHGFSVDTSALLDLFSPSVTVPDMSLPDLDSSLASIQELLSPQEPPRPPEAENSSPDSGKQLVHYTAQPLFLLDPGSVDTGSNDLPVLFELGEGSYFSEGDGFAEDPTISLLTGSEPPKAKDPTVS
The target of assay [4] is T2, SPIC (Homo sapiens, UniProt Q8N5J4 1-248).
T2 sequence: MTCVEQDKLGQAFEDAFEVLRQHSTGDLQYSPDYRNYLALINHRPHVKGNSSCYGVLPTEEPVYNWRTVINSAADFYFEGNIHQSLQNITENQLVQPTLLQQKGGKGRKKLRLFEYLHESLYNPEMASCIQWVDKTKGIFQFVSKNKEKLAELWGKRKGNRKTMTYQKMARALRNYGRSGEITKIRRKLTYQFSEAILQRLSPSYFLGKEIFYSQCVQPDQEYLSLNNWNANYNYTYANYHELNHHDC
The settings on record: protein: recombinant; tags: N-terminal GST; dsDNA, one strand shown. The method, boiled down: as §1

Assay [5] deals with ELF4 (Homo sapiens, UniProt Q99607 1-663). The settings on record: protein: recombinant; tags: N-terminal GST; dsDNA, one strand shown. The method, boiled down:
as §1

Assay [6] deals with T3, ELK4 (Homo sapiens, UniProt P28324-2 1-405).
T3 sequence: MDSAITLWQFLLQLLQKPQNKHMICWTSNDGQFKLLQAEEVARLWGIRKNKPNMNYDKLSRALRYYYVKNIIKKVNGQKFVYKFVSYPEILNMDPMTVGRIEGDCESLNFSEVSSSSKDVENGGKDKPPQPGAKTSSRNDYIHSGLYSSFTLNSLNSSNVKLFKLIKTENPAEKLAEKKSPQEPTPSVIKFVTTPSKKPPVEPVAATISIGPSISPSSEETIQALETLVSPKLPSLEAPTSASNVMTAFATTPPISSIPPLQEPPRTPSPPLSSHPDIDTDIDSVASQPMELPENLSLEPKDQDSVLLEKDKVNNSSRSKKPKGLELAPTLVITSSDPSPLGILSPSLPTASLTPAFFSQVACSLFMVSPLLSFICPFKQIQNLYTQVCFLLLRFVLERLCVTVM
The settings on record: protein: recombinant; tags: N-terminal GST; dsDNA, one strand shown. The method, boiled down: as §1

The target of assay [7] is T4, ETV2 (Homo sapiens, UniProt O00321 1-342).
T4 sequence: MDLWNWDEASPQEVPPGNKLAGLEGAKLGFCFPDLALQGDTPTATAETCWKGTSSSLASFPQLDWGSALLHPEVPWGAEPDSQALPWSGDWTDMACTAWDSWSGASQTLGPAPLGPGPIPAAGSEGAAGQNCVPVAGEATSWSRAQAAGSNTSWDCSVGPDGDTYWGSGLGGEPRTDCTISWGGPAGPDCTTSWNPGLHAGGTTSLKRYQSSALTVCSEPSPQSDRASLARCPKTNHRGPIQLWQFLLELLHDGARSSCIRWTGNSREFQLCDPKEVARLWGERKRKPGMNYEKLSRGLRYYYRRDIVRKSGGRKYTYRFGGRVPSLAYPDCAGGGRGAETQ
The following applies: protein: recombinant; tags: N-terminal GST; dsDNA, one strand shown. The essentials: as §1

The target in assay [8] is T5, ELF3 (Homo sapiens, UniProt P78545 1-371).
T5 sequence: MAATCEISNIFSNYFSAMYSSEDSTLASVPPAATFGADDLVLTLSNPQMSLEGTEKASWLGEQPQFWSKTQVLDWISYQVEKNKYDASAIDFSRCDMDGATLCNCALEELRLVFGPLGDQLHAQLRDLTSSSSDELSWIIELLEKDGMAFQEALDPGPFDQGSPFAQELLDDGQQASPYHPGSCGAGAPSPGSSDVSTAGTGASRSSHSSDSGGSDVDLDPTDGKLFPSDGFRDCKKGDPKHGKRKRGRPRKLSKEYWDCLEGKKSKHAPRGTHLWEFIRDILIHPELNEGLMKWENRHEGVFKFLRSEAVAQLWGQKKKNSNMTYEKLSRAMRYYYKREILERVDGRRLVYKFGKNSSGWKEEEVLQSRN
The following applies: protein: recombinant; tags: N-terminal GST; dsDNA, one strand shown. The essentials: as §1

For assay [9], the target named is CRX (Homo sapiens, UniProt O43186 1-299). The following applies: protein: recombinant; tags: N-terminal GST; dsDNA, one strand shown. The method, boiled down: as §1
Chain of CRX (O43186 whole entry): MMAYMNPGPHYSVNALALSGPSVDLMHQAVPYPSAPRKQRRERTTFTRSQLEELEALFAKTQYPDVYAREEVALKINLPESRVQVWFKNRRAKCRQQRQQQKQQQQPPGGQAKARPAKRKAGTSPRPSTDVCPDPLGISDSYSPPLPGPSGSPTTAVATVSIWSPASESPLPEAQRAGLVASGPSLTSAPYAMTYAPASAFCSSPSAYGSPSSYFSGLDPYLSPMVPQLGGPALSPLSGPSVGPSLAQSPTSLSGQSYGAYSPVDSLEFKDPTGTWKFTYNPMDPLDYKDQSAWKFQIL
Assay [10] has as its target ETV1 (Homo sapiens, UniProt P50549 1-477). The following applies: protein: recombinant; tags: N-terminal GST; dsDNA, one strand shown. The essentials:
as §1

The target in assay [11] is T6, ERF (Homo sapiens, UniProt P50548 1-548).
T6 sequence: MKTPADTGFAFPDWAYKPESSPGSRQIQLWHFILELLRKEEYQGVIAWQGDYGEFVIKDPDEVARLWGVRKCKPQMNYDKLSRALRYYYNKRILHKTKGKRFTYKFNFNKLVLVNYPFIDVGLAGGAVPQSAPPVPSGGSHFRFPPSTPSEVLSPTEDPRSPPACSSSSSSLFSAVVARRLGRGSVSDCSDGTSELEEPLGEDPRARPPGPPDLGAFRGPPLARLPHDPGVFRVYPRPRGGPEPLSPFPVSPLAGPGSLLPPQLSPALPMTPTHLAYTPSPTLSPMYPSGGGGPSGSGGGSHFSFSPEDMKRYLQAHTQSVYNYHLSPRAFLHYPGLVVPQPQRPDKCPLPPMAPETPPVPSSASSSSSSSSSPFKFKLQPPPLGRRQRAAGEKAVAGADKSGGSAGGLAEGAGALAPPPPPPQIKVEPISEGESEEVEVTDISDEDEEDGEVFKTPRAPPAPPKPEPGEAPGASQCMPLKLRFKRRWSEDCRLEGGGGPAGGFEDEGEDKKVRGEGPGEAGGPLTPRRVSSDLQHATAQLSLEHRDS
The following applies: protein: recombinant; tags: N-terminal GST; dsDNA, one strand shown. The method, boiled down:
as §1

The target in assay [12] is T7, ETV3L (Homo sapiens, UniProt Q6ZN32 1-361).
T7 sequence: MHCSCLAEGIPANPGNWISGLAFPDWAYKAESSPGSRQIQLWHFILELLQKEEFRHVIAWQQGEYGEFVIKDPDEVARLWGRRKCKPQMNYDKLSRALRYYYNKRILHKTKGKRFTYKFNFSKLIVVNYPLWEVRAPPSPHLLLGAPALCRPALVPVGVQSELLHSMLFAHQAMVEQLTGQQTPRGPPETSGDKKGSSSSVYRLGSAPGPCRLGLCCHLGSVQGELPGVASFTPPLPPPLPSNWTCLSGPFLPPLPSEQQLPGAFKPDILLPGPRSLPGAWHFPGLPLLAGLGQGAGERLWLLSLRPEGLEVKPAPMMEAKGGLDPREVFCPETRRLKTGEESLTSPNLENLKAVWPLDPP
The following applies: protein: recombinant; tags: N-terminal GST; dsDNA, one strand shown. The essentials:
as §1

Assay [13] addresses T8, ETS2 (Homo sapiens, UniProt P15036 1-469).
T8 sequence: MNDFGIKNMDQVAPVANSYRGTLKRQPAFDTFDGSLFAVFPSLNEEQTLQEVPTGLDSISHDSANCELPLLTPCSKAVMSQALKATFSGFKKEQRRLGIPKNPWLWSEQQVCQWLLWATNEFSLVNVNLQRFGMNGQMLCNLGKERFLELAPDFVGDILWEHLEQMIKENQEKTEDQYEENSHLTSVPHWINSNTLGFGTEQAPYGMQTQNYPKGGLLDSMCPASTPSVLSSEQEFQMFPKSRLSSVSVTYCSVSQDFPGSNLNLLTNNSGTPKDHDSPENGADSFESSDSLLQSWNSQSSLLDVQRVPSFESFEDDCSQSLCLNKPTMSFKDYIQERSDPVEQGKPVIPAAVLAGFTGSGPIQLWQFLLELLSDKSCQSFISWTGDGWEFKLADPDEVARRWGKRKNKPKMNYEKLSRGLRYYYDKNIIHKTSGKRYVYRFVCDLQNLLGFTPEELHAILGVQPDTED
The settings on record: protein: recombinant; tags: N-terminal GST; dsDNA, one strand shown. The method, boiled down: as §1

For assay [14], the target named is T9, SPDEF (Homo sapiens, UniProt O95238 1-335).
T9 sequence: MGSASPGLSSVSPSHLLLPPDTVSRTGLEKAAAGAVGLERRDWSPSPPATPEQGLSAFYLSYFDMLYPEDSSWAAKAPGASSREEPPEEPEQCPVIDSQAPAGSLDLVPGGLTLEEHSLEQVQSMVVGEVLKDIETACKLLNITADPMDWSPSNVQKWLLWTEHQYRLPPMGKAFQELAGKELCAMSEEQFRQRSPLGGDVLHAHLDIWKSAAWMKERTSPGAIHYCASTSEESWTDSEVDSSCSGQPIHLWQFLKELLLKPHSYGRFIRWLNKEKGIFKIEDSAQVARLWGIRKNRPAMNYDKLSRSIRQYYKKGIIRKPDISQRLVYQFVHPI
The settings on record: protein: recombinant; tags: N-terminal GST; dsDNA, one strand shown. The essentials:
as §1

The target of assay [15] is T10, ETV7 (Homo sapiens, UniProt Q9Y603 1-341).
T10 sequence: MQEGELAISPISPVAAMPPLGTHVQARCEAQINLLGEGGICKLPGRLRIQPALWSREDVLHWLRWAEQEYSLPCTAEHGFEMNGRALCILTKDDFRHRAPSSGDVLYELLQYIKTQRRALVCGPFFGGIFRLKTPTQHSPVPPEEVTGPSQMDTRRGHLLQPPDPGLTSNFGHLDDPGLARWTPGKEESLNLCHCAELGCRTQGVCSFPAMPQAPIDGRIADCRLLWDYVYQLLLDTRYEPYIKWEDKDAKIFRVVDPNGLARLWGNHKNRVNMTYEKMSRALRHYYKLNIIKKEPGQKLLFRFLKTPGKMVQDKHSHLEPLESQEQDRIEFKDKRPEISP
The following applies: protein: recombinant; tags: N-terminal GST; dsDNA, one strand shown. The method, boiled down: as §1

The target in assay [16] is T11, ELF5 (Homo sapiens, UniProt Q9UKW6-2 1-255).
T11 sequence: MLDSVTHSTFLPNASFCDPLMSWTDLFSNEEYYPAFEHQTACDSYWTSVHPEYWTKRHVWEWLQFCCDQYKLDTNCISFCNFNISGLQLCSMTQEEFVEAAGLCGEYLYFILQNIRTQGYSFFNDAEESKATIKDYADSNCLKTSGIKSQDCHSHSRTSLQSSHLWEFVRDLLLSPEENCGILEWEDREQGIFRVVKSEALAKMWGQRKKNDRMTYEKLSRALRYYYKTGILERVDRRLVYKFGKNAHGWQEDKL
The following applies: protein: recombinant; tags: N-terminal GST; dsDNA, one strand shown. The method, boiled down: as §1

In assay [17] the target is T12, ETV3 (Homo sapiens, UniProt P41162-2 1-143).
T12 sequence: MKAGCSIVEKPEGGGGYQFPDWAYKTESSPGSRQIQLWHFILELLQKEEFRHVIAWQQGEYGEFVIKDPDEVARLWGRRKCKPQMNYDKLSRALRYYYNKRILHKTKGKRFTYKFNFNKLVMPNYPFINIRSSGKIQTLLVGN
The settings on record: protein: recombinant; tags: N-terminal GST; dsDNA, one strand shown. The method, boiled down: as §1

In assay [18] the target is ETV6 (Homo sapiens, UniProt P41212 1-452). The settings on record: protein: recombinant; tags: N-terminal GST; dsDNA, one strand shown. The method, boiled down: as §1
Chain of ETV6 (P41212 whole entry): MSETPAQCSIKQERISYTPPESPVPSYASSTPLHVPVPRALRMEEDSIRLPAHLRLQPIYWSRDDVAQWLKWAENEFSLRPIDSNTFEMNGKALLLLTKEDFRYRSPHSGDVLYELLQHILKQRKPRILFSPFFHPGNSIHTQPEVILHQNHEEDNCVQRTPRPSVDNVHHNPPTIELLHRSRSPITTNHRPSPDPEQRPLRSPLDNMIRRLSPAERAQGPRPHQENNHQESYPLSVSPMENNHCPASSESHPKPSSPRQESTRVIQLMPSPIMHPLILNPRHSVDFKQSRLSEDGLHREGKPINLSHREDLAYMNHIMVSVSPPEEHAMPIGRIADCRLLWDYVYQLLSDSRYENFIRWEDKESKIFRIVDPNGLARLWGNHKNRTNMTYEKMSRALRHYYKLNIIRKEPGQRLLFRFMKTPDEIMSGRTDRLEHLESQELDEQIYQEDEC

Chain of ETV1 (P50549 whole entry): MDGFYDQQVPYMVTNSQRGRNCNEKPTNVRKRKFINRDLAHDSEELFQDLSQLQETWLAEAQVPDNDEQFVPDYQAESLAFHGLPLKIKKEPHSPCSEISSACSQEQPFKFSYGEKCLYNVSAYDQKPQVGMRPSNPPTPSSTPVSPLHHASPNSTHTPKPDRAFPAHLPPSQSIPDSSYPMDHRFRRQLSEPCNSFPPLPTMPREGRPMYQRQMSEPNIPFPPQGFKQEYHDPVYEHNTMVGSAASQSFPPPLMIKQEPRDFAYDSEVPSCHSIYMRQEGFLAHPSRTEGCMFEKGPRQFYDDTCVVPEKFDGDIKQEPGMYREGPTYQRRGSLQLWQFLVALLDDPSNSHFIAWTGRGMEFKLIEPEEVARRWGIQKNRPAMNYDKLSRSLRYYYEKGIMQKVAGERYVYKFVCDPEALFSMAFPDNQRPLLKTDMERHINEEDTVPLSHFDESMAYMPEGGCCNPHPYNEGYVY
Chain of ELF4 (Q99607 whole entry): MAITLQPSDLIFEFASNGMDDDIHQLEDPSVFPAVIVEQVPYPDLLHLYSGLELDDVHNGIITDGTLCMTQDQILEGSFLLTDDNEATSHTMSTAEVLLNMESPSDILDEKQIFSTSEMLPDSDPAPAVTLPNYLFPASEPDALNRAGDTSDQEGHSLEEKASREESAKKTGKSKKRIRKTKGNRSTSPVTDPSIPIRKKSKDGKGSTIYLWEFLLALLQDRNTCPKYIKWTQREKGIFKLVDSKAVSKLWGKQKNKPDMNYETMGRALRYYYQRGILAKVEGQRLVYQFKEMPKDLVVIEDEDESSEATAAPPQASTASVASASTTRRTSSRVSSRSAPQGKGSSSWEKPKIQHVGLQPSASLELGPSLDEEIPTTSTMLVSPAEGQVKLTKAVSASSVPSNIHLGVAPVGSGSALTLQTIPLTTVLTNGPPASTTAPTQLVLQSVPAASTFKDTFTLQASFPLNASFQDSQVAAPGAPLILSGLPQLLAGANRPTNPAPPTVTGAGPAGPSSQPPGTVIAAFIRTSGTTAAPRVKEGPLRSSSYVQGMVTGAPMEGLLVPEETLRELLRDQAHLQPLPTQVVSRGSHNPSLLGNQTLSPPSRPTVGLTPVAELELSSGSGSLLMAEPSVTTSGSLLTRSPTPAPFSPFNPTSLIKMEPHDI
Chain of ETV5 (P41161 whole entry): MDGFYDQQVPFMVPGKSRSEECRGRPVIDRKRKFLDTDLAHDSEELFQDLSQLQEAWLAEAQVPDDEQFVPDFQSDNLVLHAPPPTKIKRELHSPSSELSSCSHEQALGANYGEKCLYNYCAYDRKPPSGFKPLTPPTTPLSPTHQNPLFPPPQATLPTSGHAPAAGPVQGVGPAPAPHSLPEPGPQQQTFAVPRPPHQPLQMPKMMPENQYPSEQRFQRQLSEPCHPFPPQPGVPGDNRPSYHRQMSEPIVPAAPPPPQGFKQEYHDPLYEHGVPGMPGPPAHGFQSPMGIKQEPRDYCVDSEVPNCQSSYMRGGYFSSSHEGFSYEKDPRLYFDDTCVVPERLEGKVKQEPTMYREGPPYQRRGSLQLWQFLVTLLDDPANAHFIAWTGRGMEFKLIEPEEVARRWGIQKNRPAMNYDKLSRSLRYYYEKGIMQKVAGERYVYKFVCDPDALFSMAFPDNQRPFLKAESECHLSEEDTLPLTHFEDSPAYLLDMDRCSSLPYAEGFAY

Turning to AAGATT, the binding signal was 1.06 fold enrichment (6-mer frequency, TF over GST control) in assay [1]; 1.25 fold enrichment (6-mer frequency, TF over GST control) in assay [2]; 2.11 fold enrichment (6-mer frequency, TF over GST control) in assay [3]; 1.12 fold enrichment (6-mer frequency, TF over GST control) in assay [4]; 1.22 fold enrichment (6-mer frequency, TF over GST control) in assay [5]; 1.35 fold enrichment (6-mer frequency, TF over GST control) in [6]. In addition, the binding signal in [7] was 1.16 fold enrichment (6-mer frequency, TF over GST control); in assay [8], 1.08 fold enrichment (6-mer frequency, TF over GST control); in assay [9], 2.4 fold enrichment (6-mer frequency, TF over GST control); in assay [10], 1.18 fold enrichment (6-mer frequency, TF over GST control); in assay [11] it was 1.1 fold enrichment (6-mer frequency, TF over GST control); in [12], 1.18 fold enrichment (6-mer frequency, TF over GST control). The binding signal in assay [13] is 1.18 fold enrichment (6-mer frequency, TF over GST control); in assay [14], 1.16 fold enrichment (6-mer frequency, TF over GST control); in assay [15], 1.16 fold enrichment (6-mer frequency, TF over GST control); in assay [16] it was 1.14 fold enrichment (6-mer frequency, TF over GST control); in assay [17] it was 1.14 fold enrichment (6-mer frequency, TF over GST control); in [18] it was 1.19 fold enrichment (6-mer frequency, TF over GST control).
